Pf Dd2 growth – qHTS Primary assay for Inhibitors of Plasmodium falciparum Dd2 growth in vitro | P. falciparum Dd2 growth, SYBR Green, 72 h | Potency, µM (top dose mostly 28.9 µM), without a hit: at the top dose activity, negative = inhibition, hits mostly inhibitors | 4.3% of 120,000 active | AID 1347417, 2020; active = well fitted inhibition curve with a large enough effect;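 note: plate controls were DMSO vehicle for no effect and reference drug for full effect; nearly all actives have a fitted effect of over 65% in size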
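Readout: SYBR Green fluorescence, 485 nm excitation, 535 nm emission, after ~16 h lysis at 37C. Before that, Dd2-infected red cells (2.5% hematocrit) grew 72 h with compound, 29 uM top final concentration.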
Numbers without * were called inactive; i = inactive; [ ] = another dose, or the depositor's remark. This is one part of a sample in which hits are shown more often than they occur. Potency is the fitted concentration of half-maximal effect.

SMILES | Pf Dd2 growth
CN1CCN(C(=O)C2(N(C)CCc3ccccc3)Cc3ccccc3C2)CC1 | 1µM*
O=C(CN1C(=O)C2(SCC(=O)N2c2cccc(Cl)c2)c2ccccc21)NCc1ccccc1 (stereo not drawn) | 11µM*
COc1ccc(CN[C@@H]2CCC[C@@H](C(=O)NCc3cc(F)cc(F)c3)CC(=O)N(C)C2)cc1 | -25%
c1cncc(-c2cc(-c3ccc4cn[nH]c4c3)cn3cncc23)c1 | -10%[44.1 µM]
Cc1ccc(-c2noc([C@@H]3Cc4nc[nH]c4CN3C(=O)CCC(=O)O)n2)cc1 | -15%[44.1 µM]
CN1c2cc(C(=O)NCc3cccs3)ccc2C(=O)N2CCCCC21 (stereo not drawn) | i
O=C(c1nc2sccn2c1Br)N1CCN(c2ncccn2)CC1 | -4%
CN1C[C@@H](NC(=O)c2ccc(F)cc2)C[C@H]1c1nc(-c2ccc(Cl)cc2)no1 | i
Cc1ccccc1CNC(=O)c1ccc(Cn2c(SCc3cccc(F)c3)nc3cccnc32)cc1 | -16%
Cc1ccccc1[C@H]1C[C@@H](O)[C@@H](O)[C@@H]1NC(=O)c1ccc(C(F)(F)F)cc1 | i
CCc1ccc(CN(Cc2cn[nH]c2-c2ccc(OC)cc2)C(=O)Nc2cc(Cl)ccc2OC)cc1 | 13µM*
CC(C)Oc1ccc2c(NC(=O)C3CCOCC3)nn(CC(F)(F)F)c2c1 | -12%
OC(CNc1nccc(-c2cccnc2)n1)COc1ccc(Cl)cc1 (stereo not drawn) | 14µM*
Cc1ccc(C)c(N2CCN(C(=O)c3ccc4c(c3)N(Cc3ccc(F)cc3)C(=O)c3ccccc3S4=O)CC2)c1 (stereo not drawn) | -16%
O=C1Cc2c(-c3cccc(CO)c3)n[nH]c2CN1CC1CC1 | 12%[44.1 µM]
COCc1cc(C[C@@H]2C[C@H](NC3CCN(C(C)=O)CC3)C2(C)C)no1 | -16%[44.1 µM]
CC(C)C(=O)N1CCC2(CC1)N(C)C(=O)CS2(=O)=O | 33%
COc1ccc(N2CCN(CC(O)COc3ccccc3C(C)(C)C)CC2)cc1 (stereo not drawn) | 10%
O=C(O)C1c2nc[nH]c2CCN1C(=O)CCCn1ccnc1 (stereo not drawn) | -5%
CN1CC(=O)N(C2CCCNCC2)Cc2c1ncnc2N1CCC(N2CCOCC2)CC1 (stereo not drawn) | 9%
O=C(NCCc1ccc(Cl)cc1)c1nc(-c2ccc(Cl)cc2Cl)c2ccccn12 | -19%
Cc1[nH]cnc1-c1nccn1CCCOC1CCN(C)CC1 | -5%
CCOC(=O)C1(Cc2cccc(Cl)c2)CCCN(C(=O)c2csc(C(C)=O)c2)C1 (stereo not drawn) | i
CC(=O)N1CC2(CCN(Cc3cccc(C(N)=O)c3)C2)Cc2ccccc21 (stereo not drawn) | -18%
Cc1noc([C@@H]2CN(Cc3cccc(Cl)c3F)C[C@H]2CO)n1 | -8%
SMILES | Pf Dd2 growth
Cn1cc(C2CCN(C(=O)c3sc(Cl)c(Cl)c3Cl)CC2)c2ccccc21 | 7.9µM*
Cc1ncc2c(c1CNC(=O)c1ccccc1F)CCN(C(=O)Cc1ccc3c(c1)OCO3)C2 | -13%
Cc1ccc(C(=O)N2CCC(n3cc(-c4nc(-c5ccccc5)no4)nn3)C2)cc1C (stereo not drawn) | -10%
CN(C1CCOCC1)C1CCN(C(=O)c2cccnc2)CC1 | i
COc1cccc(C2C=C(c3ccccc3)Nc3c(C(=O)Nc4ccccc4)cnn32)c1OC (stereo not drawn) | 0%
CS(=O)(=O)N1CCC(C2CCN(C3CCOCC3)C2)CC1 (stereo not drawn) | -18%
O=C(Cc1ccccc1)N1CCC2(CC1)N(c1ccccc1)C(=O)CS2(=O)=O | i
CCc1ccc(NC(=O)COc2cccc(-c3nnc4n3CCCC4)c2)cc1 | 5µM*
COCCN1C(=O)c2ccccc2C(C(=O)Nc2nnc(COC)s2)C12CCCCC2 (stereo not drawn) | -26%
Cc1cc2c(c(=O)n(-c3ccc(F)cc3)c(=O)n2CC(=O)Nc2ccc(F)cc2)n1C | i
COc1ccc(NC(=O)CCC2CCCN(C(=O)c3ncoc3C)C2)c(C)c1 (stereo not drawn) | 31%
CS(=O)(=O)N1CCCN(c2cc(C3CC(O)C3)nc(N)n2)CC1 (stereo not drawn) | -19%
COc1ccc(C(=O)N2CCC([C@H]3[C@@H](OC)C(=O)N3C(C)C)CC2)c(OC)n1 | -1%
CCn1ncnc1C(C)NC(=O)c1cn(CCN2CCNCC2)nn1 (stereo not drawn) | 25%
CCOc1ccc(NC(=O)CCn2cnc3onc(-c4ccc(F)cc4)c3c2=O)cc1 | i
CC(C)CSc1ccccc1NC(=O)c1sc2nc(-c3ccncc3)ccc2c1N | 3.2µM*
O=C([C@@H]1C[C@H](F)CN1C(=O)NCc1cccc(F)c1)N1CCc2ccccc2C1 | i
COc1ccc(CN[C@@H]2CCC[C@@H](C(=O)N3CCN(C)CC3)CC(=O)N(C)C2)cc1 | 16%[44.1 µM]
CSc1ccc(C2c3c(-c4ccccc4O)n[nH]c3C(=O)N2Cc2ccncc2)cc1 (stereo not drawn) | 13µM*
CCOC(=O)c1ccc(NC(=O)c2oc(=O)c3ccccc3c2-c2ccccc2)cc1 | 24%
CC(C)(CO)CNC(=O)c1cnc2c(c1)N([S+](=O)([O-])c1cccnc1)CCC2 | 2%[44.1 µM]
Cc1oc2c(c1C(=O)N1CCN(c3ccccc3)CC1)CN(Cc1ccccc1)CC2 | 5µM*
Cc1ccc(NC(=O)CCn2ccn3nc4c(c3c2=O)CCCC4)c(C)c1 | i
COc1ccc2nc3n(c2c1)[C@@H](CNC1CCOCC1)COC3 | i
COc1ccc(CCNC(=O)c2cc(=O)c3cc(C)cc(C)c3o2)cc1OC | 7%
SMILES | Pf Dd2 growth
Cc1cc(C)c(NC(=O)Nc2ccc3snnc3c2)c(C)c1 | i
COCCC1(NC(=O)C2CC2)CCN(C(=O)c2ccccn2)CC1 | -11%
CC(=O)C1=C(c2ccc(Cl)c(Cl)c2)N(C(C)=O)n2c(C)nnc2S1 | 2.8µM*
CCNc1ncnc2sc3c(c12)CCN(C(=O)c1ccnn1C)C3 | 11µM*
CCC(=O)N1c2ccccc2CC1C(=O)NCCCN1CCN(c2ccc(OC)cc2)CC1 (stereo not drawn) | 7%
O=C(COc1ccccc1)N1CCC(O)(c2csc(CN3CCc4ccccc4C3)n2)CC1 | -8%
CCOc1ccc(NC(=O)C2CCCN(c3nnc(C)c4c(C)n(-c5ccccc5)nc34)C2)cc1 (stereo not drawn) | 6%
CCOCC(=O)N[C@@H]1CN(Cc2ccccc2)C[C@H]1CN(C)C | i
Cc1ccc(C(=O)N2CCn3c(nn(-c4cccc(Cl)c4)c3=O)C2)cc1 | 3%
CCCN1C(CC(C)C)=NS(=O)(=O)c2cc(NC(=O)c3cccs3)ccc21 | 0.11µM*
CCn1ccnc1CN(C)C(=O)c1cc(COc2ccccc2)[nH]n1 | -10%
COc1ccc(-c2noc(CN(C(=O)c3ccccc3Cl)C(C)C)n2)cc1 | -4%
CC(C)c1ccc(NC(=O)Cn2cc(S(=O)(=O)N3CCN(c4ccccc4F)CC3)c3ccccc3c2=O)cc1 | 10µM*
CCOC(=O)c1c(NC(=O)C(C)Sc2cn(CCNC(=O)c3c(F)cccc3F)c3ccccc23)sc2c1CCC2 (stereo not drawn) | 7.9µM*
CC(C)Cc1cc(C[C@@H]2C[C@H](NC(=O)c3ccco3)C2(C)C)no1 | -32%[44.1 µM]
O=C1N(Cc2ccccc2)c2ccccc2C12CCN(Cc1cncs1)C2 (stereo not drawn) | -11%
c1ccc2c(c1)CCC(N1CCN(Cc3cc4n(n3)CCCNC4)CC1)C2 (stereo not drawn) | i
CC1=CCN(Cc2ccc(OCC(O)CN3CCN(C)CC3)cc2)CC1 (stereo not drawn) | 7%
N#Cc1cccc(CN2CCc3ncc(C(=O)NCCOc4ccccc4)n3CC2)c1 | -1%[44.1 µM]

Source: PubChem BioAssay (National Center for Advancing Translational Sciences (NCATS))
